{
  "source": "PubChem BioAssay (NCATS)",
  "note": "Values joined by “and” are separate entries in the source; they are usually repeats but may differ in a detail not shown here. Identical values can stand only once. Inconclusive results are not listed. Where a call stands in place of a potency, no number is given. Some structures have more than one record in an assay (separate samples or runs), and their calls can disagree. Active and inactive are the calls of the source. Calls come from the whole dose curve; as a rule, active = well fitted inhibition curve with a large enough effect; inconclusive = small, poorly fitted or top-dose-only effect; inactive = no such curve, though single readings can be large or run the other way. Potency is the fitted concentration of half-maximal effect.",
  "data": [
    {"experiment": "qHTS assay for measurement of the activity of small molecule inhibitors on Zika virus induced Caspase-3 activity in human iPSC derived neural progenitor cells (hNPCs) (AID 1224857); note: nearly all actives have a fitted effect of over 65% in size", "details": "hNPCs ZIKV-induced caspase-3/7, Caspase-Glo luminescence, 6 h; series mostly up to 45.7 µM", "source_text": "National Center for Advancing Translational Sciences [NCATS]\nJohns Hopkins University School of Medicine\nIncrease in the Caspase-3 activity indicates an activation of apoptosis cell death pathway caused by Zika virus infection in certain types of neuronal cells including human neural progenitor cells (hNPCs), astrocytes, and astrocytoma cell line (SNB-19). This cell-based caspase-3 activity assay measures the increased caspase-3 activity in the human iPSC derived neural progenitor cells (hNPCs) after a 6-hour Zika virus infection with a luminescence readout. A decrease in the luminescence signal in this assay by small molecule treatment indicates an inhibitory effect of that small molecule on the Zika virus induced caspase-3 activity that may correlate with its effect on reduction of Zika virus caused cell death.\nThe medium for hNPCs consists of DMEM/F12, N2 supplement (ThermoFisher, Cat.# 17502048), NEAA (ThermoFisher, Cat. # 11140050), 2 ug/ml heparin, 2 uM cyclopamine, and B27 (ThermoFisher, Cat. # 17504044). A Caspase-Glo 3/7 assay kit (catalog number G8092; Promega, Madison, WI) was used to detect caspase-3 activity induced by Zika virus infection in human cells. The reagent mixture was reconstituted as described in the protocol from the manufacturer. Polystyrene tissue culture treated and PDL coated white plates were obtained from Greiner Bio-One (Monroe, NC). Cells were seeded in 384- or 1536-well assay plates and cultured at 37 C with 5% CO2 for 16 to 20 hours. The typical cell seeding density in the 1536-well plate assay is 350 cells/well in 3 ul medium for hNPCs in tissue culture treated plates. Compounds were added to cells and incubated for one hour before addition of ZIKV solution to cells (2 FFU/cell). After incubation at 37 C with 5% CO2 for 6 hours, the reagent mixture of Caspase-Glo 3/7 assay kit was added to each well, followed by incubation at room temperature for 30 minutes. The luminescence intensity of the assay plates was measured using a ViewLux plate reader (PerkinElmer). Data were normalized by using the cell-containing wells without ZIKV as a negative control (0% induction of caspase 3/7 activity) and wells containing ZIKV infected cells (Caspase-3 activity induced) as a positive control (100% induction of caspase 3 activity). The percentage inhibitions of the increased Caspase-3 activity by small molecule inhibitors were then calculated.", "values": [
      {"smiles": "Cc1cc(SCc2sc(-c3ccc(C(F)(F)F)cc3)nc2C)ccc1OCC(=O)O", "Potency": "inactive"},
      {"smiles": "O=C1CCc2cc(OCCCCc3nnnn3C3CCCCC3)ccc2N1", "Potency": "inactive"},
      {"smiles": "CNCc1ccc(-c2[nH]c3cc(F)cc4c3c2CCNC4=O)cc1", "Potency": "inactive"},
      {"smiles": "CCC(=O)N[C@H]1CC[C@H](C(=O)N(C)c2ccc(-c3nc4ccccc4o3)cc2)C1", "Potency": "inactive"},
      {"smiles": "OCCC#Cc1nc(-c2ccc(F)cc2)c(-c2ccncc2)n1CCCc1ccccc1", "Potency": "inactive"},
      {"smiles": "CCn1c(-c2nonc2N)nc2c(C#CC(C)(C)O)ncc(OC[C@H]3CCCNC3)c21", "Potency": "inactive"},
      {"smiles": "COc1ccc2nc(S(=O)Cc3ncc(C)c(OC)c3C)[nH]c2c1", "note": "(stereo not given)", "Potency": "inactive"},
      {"smiles": "CCOc1cc(C(=O)Nc2ccc(Cl)c(-c3nc4ccccc4[nH]3)c2)cc(OCC)c1OCC", "Potency": "inactive"},
      {"smiles": "Nc1cccc(S(=O)(=O)N2CCCN(S(=O)(=O)c3ccc4c(c3)OCCO4)CC2)c1", "Potency": "inactive"},
      {"smiles": "CCn1c(-c2nonc2N)nc2cnc(Oc3cccc(NC(=O)c4ccc(OCCN5CCOCC5)cc4)c3)cc21", "Potency": "inactive"},
      {"smiles": "O=C(NOC[C@H](O)CO)c1ccc(F)c(F)c1Nc1ccc(I)cc1F", "Potency": "inactive"},
      {"smiles": "O=C1CCCC2=C1C(c1[nH]ncc1Cl)N=C(Nc1nc3ccccc3o1)N2", "note": "(stereo not given)", "Potency": "inactive"},
      {"smiles": "CCCCNc1cc(C(=O)O)cc(S(N)(=O)=O)c1Oc1ccccc1", "Potency": "inactive"},
      {"smiles": "CCc1cc(Nc2nccc(-c3c(-c4ccc(OC)c(C(=O)Nc5c(F)cccc5F)c4)nc4ccccn34)n2)c(OC)cc1N1CCC(N2CCN(S(C)(=O)=O)CC2)CC1", "Potency": "inactive"},
      {"smiles": "CCCn1c(=O)c2[nH]c(C34CC5CC3C[C@@H](C5)C4)nc2n(CCC)c1=O", "Potency": "inactive"},
      {"smiles": "COc1cc(Nc2ncc3c(n2)-c2ccc(Cl)cc2C(c2c(F)cccc2OC)=NC3)ccc1C(=O)O", "Potency": "inactive"},
      {"smiles": "CCOc1ccn(-c2ccc(F)cc2)c(=O)c1C(=O)Nc1ccc(Oc2ccnc(N)c2Cl)c(F)c1", "Potency": "inactive"},
      {"smiles": "O=C(Nc1nc2ccccc2n1CCN1CCOCC1)c1cccc([N+](=O)[O-])c1", "Potency": "inactive"},
      {"smiles": "Cc1cc(Nc2nc(N[C@@H](C)c3ncc(F)cn3)ncc2Cl)n[nH]1", "Potency": "inactive"},
      {"smiles": "CCOc1ccc(Cc2cc([C@@H]3O[C@H](CO)[C@@H](O)[C@H](O)[C@@H]3O)ccc2Cl)cc1", "Potency": "inactive"},
      {"smiles": "Cc1ccc(N(CC2=NCCN2)c2cccc(O)c2)cc1", "Potency": "inactive"},
      {"smiles": "COc1ccc([C@@H]2CC(=O)c3c(O)cc(O[C@@H]4O[C@H](CO[C@@H]5O[C@@H](C)[C@H](O)[C@@H](O)[C@@H]5O)[C@@H](O)[C@H](O)[C@@H]4O)cc3O2)cc1O", "Potency": "inactive"},
      {"smiles": "CCC(C)N(C)C(=O)c1cc2ccccc2c(-c2ccccc2Cl)n1", "note": "(stereo not given)", "Potency": "inactive"},
      {"smiles": "Cc1c(CCOc2ccc(C(=O)O)cc2)c2cc(Cl)ccc2n1C(c1ccccc1)c1ccccc1", "Potency": "inactive"},
      {"smiles": "Cc1ccnc(NS(=O)(=O)c2ccc(NC(=O)Nc3ccc(S(=O)(=O)Nc4nccc(C)n4)cc3)cc2)n1", "Potency": "inactive"},
      {"smiles": "Cc1oncc1C(=O)Nc1ccc(C(F)(F)F)cc1", "Potency": "inactive and 2.64 µM (active)"},
      {"smiles": "C[C@]12CCC(=O)C=C1CC[C@@H]1[C@@H]2[C@@H](O)C[C@@]2(C)[C@H]1CC[C@]2(O)C(=O)CO", "Potency": "inactive"},
      {"smiles": "Clc1cccc(Cl)c1NC1=NCCN1", "Potency": "inactive"},
      {"smiles": "COCCNCCCn1c(C(=O)CF)c(-c2ccc(C)cc2)c2c(N)ncnc21", "Potency": "inactive"},
      {"smiles": "NCCc1ccc(O)c(O)c1", "Potency": "inactive"},
      {"smiles": "Cc1cccc(-c2[nH]c(C(C)(C)C)nc2-c2ccc3nccnc3c2)n1", "Potency": "inactive"},
      {"smiles": "Cc1cnc(NC(=O)C2=C(O)c3ccccc3S(=O)(=O)N2C)s1", "Potency": "inactive"},
      {"smiles": "CC1(C)Cc2c(-c3ccccc3)c(-c3ccc(Cl)cc3)c(CC(=O)O)n2C1", "Potency": "inactive"},
      {"smiles": "O=C(c1cc(Cc2n[nH]c(=O)c3ccccc23)ccc1F)N1CCN(C(=O)C2CC2)CC1", "Potency": "inactive"},
      {"smiles": "C#Cc1cccc(Nc2ncnc3cc(OCCOC)c(OCCOC)cc23)c1", "Potency": "inactive"},
      {"smiles": "COc1ccccc1-c1cccc(-c2c(O)c3cc(C#N)c(Cl)cc3[nH]c2=O)c1", "Potency": "inactive"},
      {"smiles": "CN[C@@H](C)C(=O)N[C@H]1CCCC[C@H]2CC[C@@H](C(=O)N[C@@H](c3ccccc3)c3cn(CCCCc4ccc(CCCCn5cc([C@@H](NC(=O)[C@@H]6CC[C@@H]7CCCC[C@H](NC(=O)[C@H](C)NC)C(=O)N76)c6ccccc6)nn5)cc4)nn3)N2C1=O", "Potency": "inactive"},
      {"smiles": "CCOc1cc(N2CCC(O)CC2)ccc1Nc1ncc2c(n1)N(C)c1ccccc1C(=O)N2C", "Potency": "inactive"},
      {"smiles": "CCn1cc(C(=O)O)c(=O)c2cc(F)c(N3CCNC(C)C3)c(F)c21", "note": "(stereo not given)", "Potency": "inactive"},
      {"smiles": "CC(C)(Sc1ccc(CCN(CCCCC2CCCCC2)C(=O)NC2CCCCC2)cc1)C(=O)O", "Potency": "inactive"}
    ]}
  ]
}
